Inconclusive results are not listed. Where a call stands in place of a potency, no number is given. A number with no mark means an inactive call. Activity calls are given as the source filed them. The call rests on the fitted dose curve; in most records, active means well fitted inhibition curve with a large enough effect; inconclusive means small, poorly fitted or top-dose-only effect; inactive means no such curve, though single readings can be large or run the other way. Where a SMILES comes first, the peptide text is derived from it. The star is where a group is joined. Cbz = O=C(OCc1ccccc1)*; CH2F = FC*
test system: Zika virus NS2B-NS3 protease (linked construct); assay: Primary screen NINDS Rhodamine qHTS for Zika virus inhibitors (AID 1347160); details: purified NS2B-NS3 protease, Rhodamine110 substrate fluorescence; series mostly up to 33.1 µM; further: nearly all actives have a fitted effect of over 55% in size
How it was run: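 Aprotinin served as in-plate control. Conditions: 25 nM linked NS2B-NS3, pH 8.0 Tris buffer, titrated compounds, 15 min preincubation and 15 min reaction with 1.5 microM Rhod110 substrate at room temperature.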
Potency means the concentration at half of the fitted maximal effect.

Question: For `CC1CC(=O)[C@]2(O)C(C(=O)OCCc3ccc(O)c(O)c3)=CO[C@@H](O[C@@H]3O[C@H](CO)[C@@H](O)[C@H](O)[C@H]3O)[C@H]12` (stereo partly drawn), which Potency is on record?
Answer: inactive

Question: For `CCC/C=C1\OC(=O)C2=C1CCC(O)C2O` (stereo not drawn), which Potency is on record?
Answer: inactive

Question: How did the Potency turn out when `CCC(C)/C=C(C)/C=C/C1=CC2=C(Cl)C(=O)C(C)(OC(C)=O)C(=O)C2=CN1C(CCCN=C(N)N)C(=O)O` (stereo not drawn) was run?
Answer: inactive

Question: Which Potency does the source give for `CC1(C)CC[C@]2(C(=O)O[C@@H]3O[C@H](CO)[C@@H](O)[C@H](O)[C@H]3O)CC[C@]3(C)C(=CCC4[C@@]5(C)CC[C@H](O[C@@H]6O[C@H](C(=O)O)[C@@H](O)[C@H](O)[C@H]6OC6OC(CO)C(O)C(O)C6O)C(C)(C)C5CC[C@]43C)[C@@H]2C1` (stereo partly drawn) here?
Answer: inactive

Question: How did the Potency turn out when `COC(=O)CC[C@H](NC(=O)[C@H](CC(C)C)NC(=O)OCc1ccccc1)C(=O)N[C@@H](Cc1cnc[nH]1)C(=O)N[C@@H](CC(=O)OC)C(=O)CF` (Cbz-LE(OMe)HD(OMe)-CH2F) was run?
Answer: inactive

Question: Which Potency does the source give for `CC(=O)OC1CC2C(C)(C)C(=O)C=CC2(C)C2CC(=O)C3=C(CCC3C3=CC(O)OC3=O)C12C` (stereo not drawn) here?
Answer: inactive

Question: `C=C1CC[C@@H]2[C@](C)(CO)[C@H](O[C@@H]3O[C@H](CO)[C@@H](O)[C@H](O)[C@H]3O)CC[C@@]2(C)[C@@H]1C/C=C1/C(=O)OC[C@H]1O` was tested. Which Potency did it give?
Answer: inactive

Question: For `C=C1CC[C@H]2[C@@](C)(CCC(O)[C@@]2(C)CO)[C@@H]1/C=C/C(=C\C(=O)O)C(=O)O` (stereo partly drawn), which Potency is on record?
Answer: inactive

Question: With `CC1=CC(=O)CC(C)(C)C1/C=C/C(C)OC1OC(COC2OCC(O)C(O)C2O)C(O)C(O)C1O` (stereo not drawn) as the compound, how does the Potency read?
Answer: inactive

Question: With `COc1c2c(c(C)c3c1C(=O)OC3)OC1(C)CC(O)C34OC(OC)(CCC3(C)C1C2)OC4(C)CO` (stereo not drawn) as the compound, how does the Potency read?
Answer: inactive

Question: How did the Potency turn out when `C/C(=C\CCC(C)(C)O)CCO[C@@H]1O[C@H](CO[C@@H]2O[C@@H](C)[C@H](O)[C@@H](O)[C@H]2O)[C@@H](O)[C@H](O)[C@H]1O` was run?
Answer: inactive

Question: How did the Potency turn out when `C=C1CC/C=C(/C(=O)O)CCC2C1CC2(C)C` (stereo not drawn) was run?
Answer: inactive

Question: How did the Potency turn out when `CC(=O)O[C@@H]1C=C2[C@H](CC[C@@]3(C)[C@@]2(O)CC[C@H]2Cc4c([nH]c5ccccc45)[C@@]23C)O[C@@H]1C(C)(C)O` was run?
Answer: inactive

Question: `CC(=O)OC[C@@]12C(=O)C[C@@H](C)[C@]3(C[C@@H](c4ccoc4)OC3=O)[C@H]1CC[C@H](OC(C)=O)[C@]21CO1` was tested. Which Potency did it give?
Answer: inactive

Question: For `C/C=C(/C)C(=O)O[C@@H]1C[C@@H](OC(=O)/C(C)=C\C)[C@@]2(C)C3C(=O)C=C(C)C2C3C1(C)C`, which Potency is on record?
Answer: inactive

Question: Which Potency does the source give for `CC/C=C\CC1C(CC(=O)O)CCC1OC1OC(CO)C(O)C(O)C1O` (stereo not drawn) here?
Answer: inactive

Question: Which activity change, negative = inhibition does the source give for `CC[C@H](C)[C@H](NC(=O)[C@H](Cc1ccc(O)cc1)NC(=O)[C@@H](N)C(C)C)C(=O)N[C@@H](Cc1cnc[nH]1)C(=O)N1CCC[C@H]1C(=O)N[C@@H](Cc1ccccc1)C(=O)O` here?
Answer: 8.38% [at 4.91 µM]

Question: With `CCC(C)C(C(=O)O)N1Cc2c(OCC=C(C)C)c(C)c(OC)c(C(=O)O)c2C1=O` (stereo not drawn) as the compound, how does the Potency read?
Answer: inactive

Question: With `C[C@H]1[C@H](C)CC[C@]2(C(=O)O)CC[C@]3(C(=O)O)C(=CCC4[C@@]5(C)CC[C@H](O[C@@H]6O[C@@H](C)[C@H](O)[C@@H](O)[C@H]6O)C(C)(C)C5CC[C@]43C)[C@H]12` (stereo partly drawn) as the compound, how does the Potency read?
Answer: inactive

Question: How did the Potency turn out when `CC(C(=O)Nc1cc(C#N)ccc1CCCC(=O)O)c1ccc(F)c2ccccc12` (stereo not drawn) was run?
Answer: inactive

Question: Which Potency does the source give for `CC(=O)Nc1cccc2c1c(Sc1ccc(Cl)cc1)c(C)n2CC(=O)O` here?
Answer: inactive

Question: For `CC1(C)CC[C@]2(C(=O)O[C@@H]3O[C@H](CO)[C@@H](O)[C@H](O)[C@H]3O)CC[C@]3(C)C(=CCC4[C@@]5(C)C[C@@H](O)[C@H](O)[C@@](C)(CO)C5[C@H](O)C[C@]43C)C2[C@@H]1O` (stereo partly drawn), which Potency is on record?
Answer: inactive

Question: `COc1c2cc(c(O)c1OC)CCCCC(O)CCc1ccc(O)c-2c1` (stereo not drawn) was tested. Which Potency did it give?
Answer: inactive

Question: With `O=C(O)C[C@H]1CCC(=O)[C@@H]1C/C=C\CCO` as the compound, how does the Potency read?
Answer: inactive

Question: How did the Potency turn out when `C=CC(C)(O)CCC1C(C)(O)CCC2C(C)(C)CCCC21C` (stereo not drawn) was run?
Answer: inactive

Question: How did the Potency turn out when `O=C(O)Cn1nnc(-c2ccc(CN(CCCCOc3ccc(CN4CCCC4)cc3)CCc3ccccc3)cc2)n1` was run?
Answer: inactive

Question: How did the Potency turn out when `CC(C)(O)C1CC=C(C(=O)OC[C@H]2O[C@@H](Oc3cc(C(=O)O)cc(O)c3O)[C@H](O)[C@@H](O)[C@@H]2O)CC1` (stereo partly drawn) was run?
Answer: inactive

Question: `COc1c(C)c(OCC=C(C)C)cc2c1CNC2=O` was tested. Which Potency did it give?
Answer: inactive

Question: How did the Potency turn out when `O=C(O)CC1(O)C(=O)Nc2ccccc21` (stereo not drawn) was run?
Answer: inactive

Question: How did the Potency turn out when `CC(=O)O[C@@H]1CC2C(C)(C)C(=O)C=C[C@]2(C)C2CC[C@]3(C)C(=CC(=O)[C@@H]3c3ccoc3)[C@@]21C` (stereo partly drawn) was run?
Answer: inactive

Question: `CC(=O)/C=C/C1C(C)CC(O[C@@H]2O[C@H](CO)[C@@H](O)[C@H](O)[C@H]2O)CC1(C)C` (stereo partly drawn) was tested. Which Potency did it give?
Answer: inactive

Question: With `C=C1C(O)CC2C(C(=O)O)=COC(OC3OC(CO)C(O)C(O)C3OC(=O)/C=C\c3ccc(O)cc3)C12` (stereo not drawn) as the compound, how does the Potency read?
Answer: inactive

Question: Which Potency does the source give for `CC(CNS(=O)(=O)C(C)C)c1ccc(-c2ccc(C#N)cc2)cc1` (stereo not drawn) here?
Answer: inactive

Question: `C=CCC/C=C/C#CCCCCCCCC[C@H]1C(=O)O[C@H](C)[C@@H]1O` was tested. Which Potency did it give?
Answer: inactive

Question: Which Potency does the source give for `CC1(C)C=Cc2c(ccc3c2[N+]([O-])=C2C3(O)CC34NC(=O)C5(CCCN5C3=O)CC4C2(C)C)O1` (stereo not drawn) here?
Answer: inactive

Question: For `C/C=C/C=C/C1=C2C(=O)C3(C)C4C(C(=O)CC(O)/C=C/C)=C(O1)C1(C)C2C2(C)OC1(O)C4(C)OC23O` (stereo not drawn), which Potency is on record?
Answer: inactive

Question: For `COc1cc(/C=C/C(=O)O[C@@H]2O[C@H](CO)[C@@H](O)[C@H](O)[C@H]2O)ccc1O`, which Potency is on record?
Answer: 8.91 µM (active)

Question: Which Potency does the source give for `C=C1CC2C3(C)C(O)CC(=O)C(C)(C)C3C(O)C(OC(C)=O)C2(C)C2C(=O)OC(C)(C(=O)OC)C(=O)C12C` (stereo not drawn) here?
Answer: inactive

Reference: PubChem BioAssay (NCATS)
